This note sets out measurements from PubChem BioAssay (Tox21).

Molecules are shown by their SMILES. Values joined by “and” are separate entries in the source; they are usually repeats but may differ in a detail not shown here. Equal entries are not always repeated. Records with an inconclusive call do not appear. Active and inactive are the calls of the source. Unless noted, calls follow the shape of the dose curve; as a rule, active = well fitted curve in the direction sought with a large enough effect in the repeat runs; inconclusive = weak or mixed curves; inactive = no such curve, though single readings can be large; an effect the other way counts as inactive or inconclusive.

Assay [1] is described as follows: qHTS assay for small molecules that induce genotoxicity in human embryonic kidney cells expressing luciferase-tagged ATAD5 (AID 651632). Also: nearly all actives have a fitted effect of over 15% in size. The procedure, abridged: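 Test compounds were delivered by pin tool onto HEK293T reporter cells (2,000/well) expressing ATAD5 fused to luciferase. After 16 hr at 37C, 5% CO2, Amplite was added for 30 min at room temperature and luminescence was measured.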

A short description of assay [2]: qHTS assay for small molecules that induce genotoxicity in human embryonic kidney cells expressing luciferase-tagged ATAD5 - cell viability (AID 651634; calls by dose curve; also: nearly all actives have a fitted effect of over 25% in size; also: potency is read from the fitted curve at half-maximal effect). An outline of the steps: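 Quantitative high-throughput format. HEK293T cells expressing ATAD5 fused to luciferase were plated at 2,000 cells/well and treated 15.5 hr with compound versus DMSO. Viability was determined by fluorescent live-cell protease substrate, 30 min at 37C.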

Assay [3] can be described thus: qHTS assay to test for compound auto fluorescence at 590 nm (red) in HepG2 cells (AID 720674). An outline of the steps:
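1 hr compound incubation on HepG2 cells, 37 C, 5% CO2; plate read ex 540 nm / em 590 nm; intensities reported as Rose Bengal sodium equivalents.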
(In qHTS, concentration-response curves come from the screen itself.)

Assay [4] in a line: qHTS assay to test for compound auto fluorescence at 535 nm (green) in HepG2 cells (AID 720675).
Assay [5] can be described thus: qHTS assay to test for compound auto fluorescence at 460 nm (blue) in HEK293 cells (AID 720678). The procedure, abridged: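 HEK293 cells (2,000/well, medium with 10% dialyzed FBS) attached 4-5 hr, then exposed to compound overnight at 37C, 5% CO2. Blue fluorescence read at 405/460 nm, with triamterene as reference fluorophore.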
Assay [6] in a line: qHTS assay to test for compound auto fluorescence at 535 nm (green) in HEK293 cells (AID 720680).
Assay [7] is described as follows: qHTS assay to test for compound auto fluorescence at 460 nm (blue) in HEK293 cell free culture (AID 720681). An outline of the steps:
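Blue fluorescence (Ex 405/Em 460 nm, triamterene-equivalent) was read immediately after pin transfer of compound or DMSO into medium (DMEM, 10% FBS) without cells.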

Assay [8] is described as follows: qHTS assay to test for compound auto fluorescence at 535 nm (green) in HEK293 cell free culture (AID 720682). The procedure, abridged:
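Each library compound, or DMSO control, is added by pintool to medium alone, comprising DMEM and 10% FBS. Emission at 535 nm following 485 nm excitation is quantified against fluorescein.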

A short description of assay [9]: qHTS assay to test for compound auto fluorescence at 590 nm (red) in HEK293 cell free culture (AID 720683). The procedure, abridged:
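Red-channel autofluorescence of compounds in culture medium (DMEM, 10% FBS), no cells, measured at 540/590 nm. Rose Bengal sodium is the reference fluorophore for equivalence.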

Assay [10] can be described thus: qHTS assay to test for compound auto fluorescence at 590 nm (red) in HepG2 cell free culture (AID 720684). The procedure, abridged:
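Cell-free; medium MEM + 10% FBS; compound or DMSO added by pintool; read Ex 540/Em 590 nm; Rose Bengal sodium as red reference fluorophore.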

The nature of assay [11]: qHTS assay to test for compound auto fluorescence at 460 nm (blue) in HepG2 cell free culture (AID 720685). The procedure, abridged:
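Cell-free plates of MEM plus 10% FBS received 23 nL compound or DMSO vehicle; blue-channel (405/460 nm) intensity scored against triamterene as reference fluorophore.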

Assay [12] can be described thus: qHTS assay to test for compound auto fluorescence at 535 nm (green) in HepG2 cell free culture (AID 720686).
Assay [13] can be described thus: qHTS assay to test for compound auto fluorescence at 460 nm (blue) in HepG2 cells (AID 720687). The procedure, abridged:
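Blue-channel autofluorescence (Ex/Em 405/460 nm, triamterene-equivalent) was measured after 1 hr compound exposure at 37 C, 5% CO2. Cells were HepG2, plated overnight at 37 C in MEM plus 10% FBS.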

The target in assay [14] is Glucocorticoid receptor (Homo sapiens) (UniProt P04150). In words: qHTS assay to identify small molecule agonists of the glucocorticoid receptor (GR) signaling pathway (AID 720691; active = well fitted activation curve with a large enough effect in the signal ratio in the repeat runs, not every such curve was filed as active; the % refers to the signal ratio). To be noted: GR-bla HeLa, beta-lactamase reporter ratio, 18 h; activation: at 62.4 µM (top of the series) unless noted. An outline of the steps:
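A HeLa cervical cancer line expressing GR and a glucocorticoid response element-driven beta-lactamase gene is treated with compounds for 18 h; LiveBLAzer B/G FRET substrate is then applied and fluorescence read.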

The nature of assay [15]: qHTS assay for small molecule disruptors of the mitochondrial membrane potential - cell viability (AID 720634; calls by dose curve;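 also: human HepG2 liver cancer cells; nearly all actives have a fitted effect of over 20% in size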). An outline of the steps:
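Same-well counter-screen: following the MMP dye addition, CellTiter-Glo was added to 1 hr compound-treated HepG2 cells and luminescence read after 30 min at room temperature.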

Assay [16] in a line: qHTS assay for small molecule disruptors of the mitochondrial membrane potential (AID 720635). Also: potency is read from the fitted curve at half-maximal effect. An outline of the steps: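 Mitochondrial membrane potential tracked with Mito-MPS dye, red aggregates (ex 540/em 590 nm) against green monomers (ex 490/em 535 nm). Compound treatment 1 hr at 37C, dye 30 min in HepG2.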
Assay [17] can be described thus: qHTS assay to test for compound auto fluorescence at 590 nm (red) in HEK293 cells (AID 720679). The procedure, abridged:
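HEK293 cells (2,000/well, 10% dialyzed FBS) attached 4-5 hr, then dosed with compound or DMSO and incubated overnight at 37C, 5% CO2. Red fluorescence read at 540/590 nm, Rose Bengal sodium as reference fluorophore.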

The target of assay [18] is Glucocorticoid receptor (Homo sapiens) (UniProt P04150). In words: qHTS assay to identify small molecule antagonists of the glucocorticoid receptor (GR) signaling pathway (AID 720692; active = well fitted inhibition curve with a large enough effect in the signal ratio in the repeat runs, not every such curve was filed as active; the % refers to the signal ratio). An outline of the steps:
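GRE-bla HeLa line, dex-stimulated (5 nM final). Compound exposure 18 h, 37 C. Beta-lactamase FRET read after 2 h RT substrate.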

Glucocorticoid receptor (Homo sapiens), sequence (P04150 whole entry, looked up): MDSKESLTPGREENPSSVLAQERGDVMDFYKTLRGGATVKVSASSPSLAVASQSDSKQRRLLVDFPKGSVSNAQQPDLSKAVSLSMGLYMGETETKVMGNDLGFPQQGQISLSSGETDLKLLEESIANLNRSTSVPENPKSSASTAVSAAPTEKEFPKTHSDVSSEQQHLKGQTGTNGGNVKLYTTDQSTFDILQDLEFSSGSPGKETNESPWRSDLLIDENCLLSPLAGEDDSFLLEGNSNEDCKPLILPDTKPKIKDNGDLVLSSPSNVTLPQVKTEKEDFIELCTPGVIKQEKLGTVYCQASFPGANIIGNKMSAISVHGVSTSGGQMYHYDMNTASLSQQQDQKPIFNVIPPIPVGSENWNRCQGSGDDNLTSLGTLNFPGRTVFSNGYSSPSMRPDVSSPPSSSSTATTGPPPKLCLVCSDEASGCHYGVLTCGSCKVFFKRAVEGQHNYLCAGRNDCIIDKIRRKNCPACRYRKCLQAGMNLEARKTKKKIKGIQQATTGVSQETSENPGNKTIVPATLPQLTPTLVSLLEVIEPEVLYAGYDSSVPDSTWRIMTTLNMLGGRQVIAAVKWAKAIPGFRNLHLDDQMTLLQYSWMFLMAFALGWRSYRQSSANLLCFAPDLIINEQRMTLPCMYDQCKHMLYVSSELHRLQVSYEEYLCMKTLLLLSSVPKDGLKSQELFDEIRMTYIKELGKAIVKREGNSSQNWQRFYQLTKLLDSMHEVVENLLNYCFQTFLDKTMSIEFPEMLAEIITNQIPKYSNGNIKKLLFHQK

As to `Nc1ccc(N)c2c1C(=O)c1ccccc1C2=O`, the Potency entry in [1], in assay [3], in [4], in [9], in [10] and in assay [12] was “inactive” throughout. In addition, the Potency result in assay [14] is “inactive”. Further, the Potency in assay [2] is 27.3 µM (active). The molecule was called inactive in assay [5], in assay [6], in assay [7], in [8], in assay [11] and in assay [13].
In the case of `Cc1cccc(C)c1OCC(=O)N[C@@H](Cc1ccccc1)[C@@H](O)C[C@H](Cc1ccccc1)NC(=O)[C@H](C(C)C)N1CCCNC1=O`, the Potency result in [1], in assay [15], in assay [3], in [9], in assay [10] and in assay [12] was “inactive” in each case. In addition, the Potency result in assay [14] is “inactive”. Moreover, in [2], the Potency is 26.6 µM (active). The molecule was called inactive in assay [5], in [6], in assay [7], in [8], in assay [11] and in assay [13].
On to `CCC(C)c1cc(C(C)(C)C)c(O)c(C(C)(C)C)c1` (configuration not stated), for which the Potency result in [1], in assay [2], in assay [3], in [4], in assay [17] and in assay [10] was “inactive” each time. Moreover, the Potency result in assay [12], in assay [14] and in assay [18] was “inactive” in each case. Moreover, the Potency in assay [16] was 21.3 µM (active). In addition, the result in assay [5], in assay [6], in [7], in [8], in assay [11] and in [13] was inactive.
For the molecule `Cc1[nH]c(C)c(Cl)c(=O)c1Cl`, the Potency result in assay [1], in assay [2], in assay [15], in assay [16], in assay [3] and in assay [17] was “inactive” each time. In addition, the Potency result in assay [9], in [10], in assay [12], in assay [14] and in [18] was “inactive” in each case. Further, the molecule was called inactive in assay [5], in [6], in [7], in assay [8], in assay [11] and in assay [13].
Regarding `O=C(O)CC(=O)C(=O)O`, the Potency entry in assay [1], in [2], in assay [15], in [3], in assay [4] and in assay [17] was “inactive” throughout. In addition, the Potency result in assay [9], in [10], in [12], in assay [14] and in assay [18] was “inactive” throughout. Besides, the molecule was called inactive in assay [5], in assay [6], in assay [7], in [8], in assay [11] and in assay [13].
In the case of `CC(C)=CCC/C(C)=C/CC/C(C)=C/CO`, the Potency entry in [1], in assay [2], in [15], in assay [3], in assay [4] and in [17] was “inactive” throughout. Further, the Potency result in assay [9], in assay [10] and in [12] was “inactive” each time. The molecule was called inactive in assay [5], in [6], in [7], in assay [8], in assay [11] and in [13].
Take `CC(C)C[C@H]1C(=O)N2CCC[C@H]2[C@]2(O)O[C@](NC(=O)[C@@H]3C=C4c5cccc6[nH]c(Br)c(c56)C[C@H]4N(C)C3)(C(C)C)C(=O)N12`: the Potency entry in assay [1], in assay [15], in assay [3], in [4], in assay [10] and in assay [12] was “inactive” throughout. Besides, in assay [14], the Potency result was “inactive”. The Potency in assay [16] was 10.6 µM (active) and 8.23 µM (active). Moreover, the result in assay [5], in assay [6], in assay [7], in [8], in assay [11] and in assay [13] was inactive.
